The record followed here is PubChem BioAssay (NCI).

Where “and” joins values, the source holds several entries; their conditions need not be identical. Equal values may be shown once. The panel holds about 83,000 compounds, 20% with a hit somewhere; the sample as a whole holds those more often.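 Negative percent growth values reflect cell death: -40 means 40% of the cells present at the start died, and -100 means all died.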 Calls of active or inactive are those of the source. Rule for the calls: active = growth percent below 10; inactive = the rest.

Among the test systems are T-47D breast; BT-549 breast; MDA-MB-435 melanoma; SW-620 colon; MCF7 breast; HCT-116 colon; HCC-2998 colon; KM12 colon.
Test in all cases: NCI-60 one-dose screen, 48 h (100 = growth as untreated, 0 = no growth, -100 = all killed)
What all share (conditions): 10 µM unless noted

For `CC1(C)OC(=O)C(=Cc2ccc(C#N)cc2)C(=O)O1`, the growth in the assay on T-47D breast is 86.4% (inactive) and 102% (inactive); in the assay with BT-549 breast, 109% (inactive) and 103% (inactive); with MDA-MB-435 melanoma it was 108% (inactive) and 105% (inactive); with SW-620 colon, 100% (inactive) and 104% (inactive); in the assay with MCF7 breast, 104% (inactive) and 95.6% (inactive); in the assay on HCT-116 colon it was 96.5% (inactive) and 108% (inactive). The growth with HCC-2998 colon was 112% (inactive) and 105% (inactive); in the assay with KM12 colon it was 105% (inactive) and 115% (inactive).

For `Cc1nc(Nc2ccc(Cl)cc2)c2cnn(-c3ccccc3)c2n1`, the growth is 101% (inactive) in the assay with T-47D breast; 102% (inactive) in the assay with BT-549 breast; 94.7% (inactive) in the assay with MDA-MB-435 melanoma; 98.4% (inactive) in the assay on SW-620 colon; 88.2% (inactive) with MCF7 breast; 101% (inactive) in the assay with HCT-116 colon. The growth with HCC-2998 colon was 105% (inactive); in the assay on KM12 colon it was 106% (inactive).

Turning to `CC(=O)Oc1ccc(C2(c3ccc(OC(C)=O)cc3)C(=O)Nc3ccccc32)cc1`, the growth with T-47D breast was -26.3% (active) and -22.5% (active); in the assay with BT-549 breast it was -33.3% (active) and -8.43% (active); with MDA-MB-435 melanoma, 110% (inactive) and 126% (inactive); with SW-620 colon, 98.2% (inactive) and 104% (inactive); in the assay with MCF7 breast, 9.09% (active) and 15.1% (inactive); with HCT-116 colon, 84.9% (inactive) and 84.5% (inactive). The growth with HCC-2998 colon is -3.15% (active) and 44.8% (inactive); in the assay on KM12 colon, 71.3% (inactive) and 61.9% (inactive).

Take `CC1CC(O)CC(C)(C)C1.CC1CC(O)CC(C)(C)C1.CC1CC(O)CC(C)(C)C1.CC1CC(O)CC(C)(C)C1.[Ti]` (configuration not stated): the growth with T-47D breast was 92.7% (inactive); in the assay with BT-549 breast it was 111% (inactive); in the assay with MDA-MB-435 melanoma, 99.6% (inactive); in the assay on SW-620 colon it was 99.8% (inactive); in the assay with MCF7 breast, 99.8% (inactive); in the assay with HCT-116 colon it was 99.5% (inactive). The growth in the assay with HCC-2998 colon was 110% (inactive); in the assay on KM12 colon, 103% (inactive).

Consider `COc1ccc2nccc(Cl)c2c1`, for which the growth in the assay with T-47D breast was 122% (inactive); in the assay on BT-549 breast, 98.4% (inactive); in the assay on MDA-MB-435 melanoma it was 108% (inactive); with SW-620 colon, 101% (inactive); with MCF7 breast, 98.5% (inactive); in the assay on HCT-116 colon it was 103% (inactive). The growth in the assay with HCC-2998 colon is 115% (inactive); in the assay on KM12 colon it was 92.8% (inactive).

For the compound `CCCCCCC(C)CC1=C(O)c2ccccc2C(=O)C1=O` (configuration not stated), the growth in the assay with T-47D breast was 72.9% (inactive); in the assay with BT-549 breast, 49% (inactive); in the assay on MDA-MB-435 melanoma, 42.7% (inactive); in the assay with SW-620 colon, 35.4% (inactive); in the assay on MCF7 breast, 25.9% (inactive); in the assay with HCT-116 colon it was 23.6% (inactive). Also, the growth in the assay on HCC-2998 colon is 54.9% (inactive); with KM12 colon, 41.2% (inactive).

Consider `CC(=O)Nc1cscc1NC(C)=O`, for which the growth was 94.4% (inactive) in the assay on T-47D breast; 90.3% (inactive) in the assay with BT-549 breast; 89.1% (inactive) in the assay with MDA-MB-435 melanoma; 97.6% (inactive) in the assay with SW-620 colon; 94.5% (inactive) in the assay on MCF7 breast; 103% (inactive) in the assay with HCT-116 colon. Also, the growth in the assay on HCC-2998 colon was 94.1% (inactive); in the assay with KM12 colon it was 106% (inactive).

`COc1ccc(CCO)cc1`: the growth with T-47D breast is 101% (inactive); with BT-549 breast it was 105% (inactive); in the assay on MDA-MB-435 melanoma, 109% (inactive); in the assay with SW-620 colon, 104% (inactive); in the assay on MCF7 breast, 102% (inactive); in the assay on HCT-116 colon, 94.6% (inactive). Besides, the growth in the assay with HCC-2998 colon is 107% (inactive); in the assay on KM12 colon, 102% (inactive).

`CCNCc1ccccc1`: the growth in the assay on T-47D breast is 98.3% (inactive); in the assay with BT-549 breast it was 124% (inactive); in the assay on MDA-MB-435 melanoma, 110% (inactive); with SW-620 colon, 108% (inactive); in the assay with MCF7 breast it was 98.7% (inactive); with HCT-116 colon, 97.6% (inactive). In addition, the growth with HCC-2998 colon and with KM12 colon was 99.8% (inactive) throughout.

Turning to `Nc1ccc2ccc(NS(=O)(=O)N3CCCCC3)cc2c1`, the growth in the assay on T-47D breast was 46.8% (inactive); with BT-549 breast, 29% (inactive); in the assay on MDA-MB-435 melanoma it was -14.7% (active); in the assay on SW-620 colon it was 27.9% (inactive); with MCF7 breast, 17.8% (inactive); in the assay with HCT-116 colon, 9.95% (active). The growth with HCC-2998 colon is -3.22% (active); in the assay on KM12 colon, 15% (inactive).

As to `COCCNC(C)=O`, the growth in the assay on T-47D breast is 89.5% (inactive); in the assay on BT-549 breast, 106% (inactive); in the assay with MDA-MB-435 melanoma, 105% (inactive); in the assay on SW-620 colon, 105% (inactive); with MCF7 breast, 94.1% (inactive); with HCT-116 colon, 105% (inactive). The growth with HCC-2998 colon is 118% (inactive); in the assay with KM12 colon, 103% (inactive).

Regarding `COC(=O)c1nc(=S)[nH]c(C(=O)OC)c1C(=O)c1ccccc1`, the growth in the assay with T-47D breast is 107% (inactive); with BT-549 breast, 124% (inactive); in the assay on MDA-MB-435 melanoma it was 107% (inactive); with SW-620 colon it was 108% (inactive); in the assay with MCF7 breast, 94.2% (inactive); in the assay with HCT-116 colon, 126% (inactive). For the same compound, the growth with HCC-2998 colon was 116% (inactive); with KM12 colon, 114% (inactive).

For the compound `CCOC(=O)NC(N)=O`, the growth in the assay on T-47D breast is 104% (inactive) and 107% (inactive); in the assay on BT-549 breast it was 96% (inactive) and 110% (inactive); in the assay on MDA-MB-435 melanoma it was 101% (inactive) and 99% (inactive); in the assay on SW-620 colon, 107% (inactive) and 111% (inactive); in the assay with MCF7 breast it was 103% (inactive) and 107% (inactive); in the assay on HCT-116 colon, 99.3% (inactive) and 99.5% (inactive). For the same compound, the growth was 103% (inactive) with HCC-2998 colon and 112% (inactive) with KM12 colon.

Turning to `Cc1cc(NC(=O)NC(=O)c2ccccc2N(C)C)ccc1Oc1ncc(Br)cn1`, the growth in the assay with T-47D breast was 36.2% (inactive) and 52.2% (inactive); in the assay with BT-549 breast, 17.5% (inactive) and 39.1% (inactive); in the assay on MDA-MB-435 melanoma, -27.4% (active) and 6.67% (active); in the assay on SW-620 colon, 28.4% (inactive) and 33.9% (inactive); with MCF7 breast it was 16.5% (inactive) and 16.9% (inactive); with HCT-116 colon it was 17% (inactive) and 21.8% (inactive). The growth in the assay with HCC-2998 colon was 1.35% (active) and 50.4% (inactive); in the assay with KM12 colon, 15.3% (inactive) and 32.1% (inactive).
